# Results taken from the supplement of paper PMC8728848.
# The sample as a whole holds a higher share of the strongest signals than the screen did.
# B1: Clec18A (Homo sapiens) (protein)
# chain: PFHTCDLRIDGDCFMVSSEADTYYRARMKCQRKGGVLAQIKRQKVQDILAFYLGRLETTNEVIDSDFETRNFWIGLTYKTAKDSFRWATGEHQAFTSFAFGQPDNHGFGNCVELQASAAFNWNDQRCKTRNRYICQ
# Tests used:
# Assay in all cases: glycan array binding signal (z-score within array); higher = stronger binding
# Settings in all cases: glycan notation: IUPAC condensed, linker removed
# Fuc(a1-2)Gal = molecular target: Fuc(a1-2)Gal
# Method in brief: (§1)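 Glycan array binding is given as a within-array Z-score, which can be read as non-binding when negative. The arrays, 3228 of them, came from the Consortium for Functional Glycomics database and were retained only where the protein sequence was available. Z-scores were averaged across arrays of the same protein sequence at different concentrations or buffers and across linkers.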
# [1] = molecular target: Fuc(a1-2)Gal(b1-4)GlcNAc(b1-3)GalNAc
# Method in brief: as §1
# [2] = molecular target: Fuc(a1-2)Gal(b1-4)[Fuc(a1-3)]GlcNAc
# Method in brief: as §1
# [3] = molecular target: Fuc(a1-2)[Gal(a1-3)]Gal(b1-3)GlcNAc(b1-6)GalNAc
# Method in brief: as §1
# [4] = molecular target: Fuc(a1-2)[GalNAc(a1-3)]Gal(b1-3)GlcNAc(b1-2)Man(a1-3)[Fuc(a1-2)[GalNAc(a1-3)]Gal(b1-3)GlcNAc(b1-2)Man(a1-6)]Man(b1-4)GlcNAc(b1-4)GlcNAc
# Method in brief: as §1
# [5] = molecular target: Fuc(a1-2)[GalNAc(a1-3)]Gal(b1-4)GlcNAc(b1-2)Man(a1-3)[Fuc(a1-2)[GalNAc(a1-3)]Gal(b1-4)GlcNAc(b1-2)Man(a1-6)]Man(b1-4)GlcNAc(b1-4)GlcNAc
# Method in brief: as §1
# [6] = molecular target: Fuc(a1-2)[GalNAc(a1-3)]Gal(b1-4)GlcNAc(b1-3)Gal(b1-4)GlcNAc(b1-3)Gal(b1-4)GlcNAc
# Method in brief: as §1
# [7] = molecular target: Fuc(a1-2)[GalNAc(a1-3)]Gal(b1-4)[Fuc(a1-3)]GlcNAc
# Method in brief: as §1
# Fuc(a1-3)GlcNAc = molecular target: Fuc(a1-3)GlcNAc
# Method in brief: as §1
# [8] = molecular target: Fuc(a1-3)[Gal(b1-4)]GlcNAc(b1-3)GalNAc
# Method in brief: as §1
# [9] = molecular target: Fuc(a1-3)[Gal3S(b1-4)]GlcNAc
# Method in brief: as §1
# [10] = molecular target: Fuc(a1-3)[GalNAc(b1-4)]GlcNAc
# Method in brief: as §1
# [11] = molecular target: Gal(a1-3)Gal(b1-3)GlcNAc(b1-3)GalNAc
# Method in brief: as §1
# [12] = molecular target: Gal(a1-3)[Gal(a1-4)]Gal(b1-4)GlcNAc
# Method in brief: as §1
# Gal(b1-3)Gal = molecular target: Gal(b1-3)Gal
# Method in brief: as §1
# Gal(b1-3)GlcNAc(b1-2)Man = molecular target: Gal(b1-3)GlcNAc(b1-2)Man
# Method in brief: as §1
# [13] = molecular target: Gal(b1-3)GlcNAc(b1-2)Man(a1-3)[Gal(b1-3)GlcNAc(b1-2)Man(a1-6)]Man(b1-4)GlcNAc(b1-4)GlcNAc
# Method in brief: as §1
# [14] = molecular target: Gal(b1-3)GlcNAc(b1-3)Gal(b1-3)GlcNAc
# Method in brief: as §1
# [15] = molecular target: Gal(b1-3)[Fuc(a1-4)]GlcNAc(b1-3)Gal(b1-3)[Fuc(a1-4)]GlcNAc
# Method in brief: as §1
# [16] = molecular target: Gal(b1-4)GlcNAc(b1-2)Man(a1-3)[Gal(b1-4)GlcNAc(b1-2)Man(a1-6)]Man(b1-4)GlcNAc(b1-4)GlcNAc
# Method in brief: as §1
# [17] = molecular target: Gal(b1-4)GlcNAc(b1-2)[Gal(b1-4)GlcNAc(b1-6)]Man(a1-6)[Gal(b1-4)GlcNAc(b1-2)Man(a1-3)]Man(b1-4)GlcNAc(b1-4)[Fuc(a1-6)]GlcNAc
# Method in brief: as §1
# [18] = molecular target: Gal(b1-4)GlcNAc(b1-3)Gal(b1-4)GlcNAc
# Method in brief: as §1
# [19] = molecular target: Gal(b1-4)GlcNAc(b1-3)Gal(b1-4)GlcNAc(b1-3)Gal(b1-4)GlcNAc
# Method in brief: as §1
# [20] = molecular target: Gal(b1-4)GlcNAc(b1-3)Gal(b1-4)GlcNAc(b1-3)Gal(b1-4)GlcNAc(b1-2)[Gal(b1-4)GlcNAc(b1-3)Gal(b1-4)GlcNAc(b1-3)Gal(b1-4)GlcNAc(b1-6)]Man(a1-6)[Gal(b1-4)GlcNAc(b1-3)Gal(b1-4)GlcNAc(b1-3)Gal(b1-4)GlcNAc(b1-2)Man(a1-3)]Man(b1-4)GlcNAc(b1-4)[Fuc(a1-6)]GlcNAc
# Method in brief: as §1
# [21] = molecular target: Gal(b1-4)GlcNAc(b1-3)Gal(b1-4)GlcNAc(b1-3)Gal(b1-4)GlcNAc(b1-3)Gal(b1-4)GlcNAc(b1-3)Gal(b1-4)GlcNAc(b1-2)Man(a1-3)[Gal(b1-4)GlcNAc(b1-3)Gal(b1-4)GlcNAc(b1-3)Gal(b1-4)GlcNAc(b1-3)Gal(b1-4)GlcNAc(b1-3)Gal(b1-4)GlcNAc(b1-2)Man(a1-6)]Man(b1-4)GlcNAc(b1-4)GlcNAc
# Method in brief: as §1
# [22] = molecular target: Gal(b1-4)GlcNAc(b1-3)[Gal(b1-4)GlcNAc(b1-6)]Gal(b1-4)GlcNAc
# Method in brief: as §1
# Gal(b1-4)GlcNAc6P = molecular target: Gal(b1-4)GlcNAc6P
# Method in brief: as §1
# Gal(b1-6)Gal = molecular target: Gal(b1-6)Gal
# Method in brief: as §1
# Gal6S(b1-3)GlcNAc = molecular target: Gal6S(b1-3)GlcNAc
# Method in brief: as §1
# Gal6S(b1-3)GlcNAc6S = molecular target: Gal6S(b1-3)GlcNAc6S
# Method in brief: as §1
# Glc(a1-6)Glc(a1-6)Glc = molecular target: Glc(a1-6)Glc(a1-6)Glc
# Method in brief: as §1
# GlcA(b1-6)Gal = molecular target: GlcA(b1-6)Gal
# Method in brief: as §1
# [23] = molecular target: GlcA3S(b1-3)Gal(b1-4)GlcNAc(b1-2)Man
# Method in brief: as §1
# [24] = molecular target: GlcNAc(b1-2)Man(a1-3)[GlcNAc(b1-2)Man(a1-6)]Man(b1-4)GlcNAc(b1-4)[Fuc(a1-6)]GlcNAc
# Method in brief: as §1
# [25] = molecular target: GlcNAc(b1-2)[GlcNAc(b1-4)]Man(a1-3)[GlcNAc(b1-2)Man(a1-6)]Man(b1-4)GlcNAc(b1-4)GlcNAc
# Method in brief: as §1
# [26] = molecular target: GlcNAc(b1-3)[GlcNAc(b1-6)]Gal(b1-4)GlcNAc
# Method in brief: as §1
# [27] = molecular target: GlcNAc(b1-3)[GlcNAc(b1-6)]GalNAc
# Method in brief: as §1
# GlcNAc(b1-6)GalNAc = molecular target: GlcNAc(b1-6)GalNAc
# Method in brief: as §1
# [28] = molecular target: Neu5Ac(a2-3)Gal(b1-3)GalNAc(b1-3)Gal(a1-4)Gal(b1-4)Glc
# Method in brief: as §1
# [29] = molecular target: Neu5Ac(a2-3)Gal(b1-3)GlcNAc(b1-2)Man
# Method in brief: as §1
# [30] = molecular target: Neu5Ac(a2-3)Gal(b1-4)GlcNAc(b1-2)Man(a1-3)[Neu5Ac(a2-6)Gal(b1-4)GlcNAc(b1-2)Man(a1-6)]Man(b1-4)GlcNAc(b1-4)GlcNAc
# Method in brief: as §1
# [31] = molecular target: Neu5Ac(a2-3)Gal(b1-4)GlcNAc(b1-2)[Neu5Ac(a2-3)Gal(b1-4)GlcNAc(b1-4)]Man(a1-3)[GlcNAc(b1-4)][Neu5Ac(a2-3)Gal(b1-4)GlcNAc(b1-2)[Neu5Ac(a2-3)Gal(b1-4)GlcNAc(b1-6)]Man(a1-6)]Man(b1-4)GlcNAc(b1-4)GlcNAc
# Method in brief: as §1
# [32] = molecular target: Neu5Ac(a2-3)Gal(b1-4)GlcNAc(b1-2)[Neu5Ac(a2-3)Gal(b1-4)GlcNAc(b1-4)]Man(a1-3)[GlcNAc(b1-4)][Neu5Ac(a2-3)Gal(b1-4)GlcNAc(b1-4)Man(a1-6)]Man(b1-4)GlcNAc(b1-4)GlcNAc
# Method in brief: as §1
# [33] = molecular target: Neu5Ac(a2-3)Gal(b1-4)GlcNAc(b1-3)Gal(b1-4)[Fuc(a1-3)]GlcNAc
# Method in brief: as §1
# [34] = molecular target: Neu5Ac(a2-6)Gal(b1-4)GlcNAc(b1-3)Gal(b1-3)GlcNAc
# Method in brief: as §1
# [35] = molecular target: Neu5Ac(a2-6)Gal(b1-4)GlcNAc(b1-3)Gal(b1-4)GlcNAc(b1-2)Man(a1-3)[Neu5Ac(a2-6)Gal(b1-4)GlcNAc(b1-3)Gal(b1-4)GlcNAc(b1-2)Man(a1-6)]GalNAc
# Method in brief: as §1
# [36] = molecular target: Neu5Ac(a2-6)Gal(b1-4)GlcNAc(b1-3)Gal(b1-4)GlcNAc(b1-6)[Gal(b1-3)]GalNAc
# Method in brief: as §1
# [37] = molecular target: Neu5Ac(a2-6)Gal(b1-4)GlcNAc(b1-3)[Neu5Ac(a2-6)Gal(b1-4)GlcNAc(b1-6)]GalNAc
# Method in brief: as §1
# [38] = molecular target: Neu5Ac(a2-6)Gal(b1-4)GlcNAc(b1-6)[Gal(b1-3)]GalNAc
# Method in brief: as §1
# [39] = molecular target: Neu5Ac(a2-8)Neu5Ac(a2-3)[GalNAc(b1-4)]Gal(b1-4)Glc
# Method in brief: as §1
# [40] = molecular target: Neu5Ac(b2-6)Gal(b1-4)GlcNAc
# Method in brief: as §1
binder,measurement,setting,value
B1,glycan array binding signal (z-score),Fuc(a1-2)Gal,-0.536
same,glycan array binding signal (z-score),[1],-0.366
same,glycan array binding signal (z-score),[2],-0.32
same,glycan array binding signal (z-score),[3],1.74
same,glycan array binding signal (z-score),[4],-0.538
same,glycan array binding signal (z-score),[5],4.62
same,glycan array binding signal (z-score),[6],-0.814
same,glycan array binding signal (z-score),[7],-0.083
same,glycan array binding signal (z-score),Fuc(a1-3)GlcNAc,-0.783
same,glycan array binding signal (z-score),[8],-0.458
same,glycan array binding signal (z-score),[9],0.178
same,glycan array binding signal (z-score),[10],0.38
same,glycan array binding signal (z-score),[11],-0.324
same,glycan array binding signal (z-score),[12],2.29
same,glycan array binding signal (z-score),Gal(b1-3)Gal,-0.801
same,glycan array binding signal (z-score),Gal(b1-3)GlcNAc(b1-2)Man,-0.886
same,glycan array binding signal (z-score),[13],0.56
same,glycan array binding signal (z-score),[14],4.51
same,glycan array binding signal (z-score),[15],0.734
same,glycan array binding signal (z-score),[16],1.15
same,glycan array binding signal (z-score),[17],3.1
same,glycan array binding signal (z-score),[18],3.23
same,glycan array binding signal (z-score),[19],0.45
same,glycan array binding signal (z-score),[20],3.83
same,glycan array binding signal (z-score),[21],0.263
same,glycan array binding signal (z-score),[22],0.596
same,glycan array binding signal (z-score),Gal(b1-4)GlcNAc6P,0.093
same,glycan array binding signal (z-score),Gal(b1-6)Gal,3
same,glycan array binding signal (z-score),Gal6S(b1-3)GlcNAc,3.79
same,glycan array binding signal (z-score),Gal6S(b1-3)GlcNAc6S,-0.347
same,glycan array binding signal (z-score),Glc(a1-6)Glc(a1-6)Glc,-0.771
same,glycan array binding signal (z-score),GlcA(b1-6)Gal,8.1
same,glycan array binding signal (z-score),[23],-0.619
same,glycan array binding signal (z-score),[24],-0.289
same,glycan array binding signal (z-score),[25],-0.935
same,glycan array binding signal (z-score),[26],-0.673
same,glycan array binding signal (z-score),[27],-0.327
same,glycan array binding signal (z-score),GlcNAc(b1-6)GalNAc,0.314
same,glycan array binding signal (z-score),[28],2.87
same,glycan array binding signal (z-score),[29],1.04
same,glycan array binding signal (z-score),[30],-0.398
same,glycan array binding signal (z-score),[31],-0.652
same,glycan array binding signal (z-score),[32],-0.566
same,glycan array binding signal (z-score),[33],-0.342
same,glycan array binding signal (z-score),[34],-0.391
same,glycan array binding signal (z-score),[35],-0.045
same,glycan array binding signal (z-score),[36],0.884
same,glycan array binding signal (z-score),[37],3.01
same,glycan array binding signal (z-score),[38],1.17
same,glycan array binding signal (z-score),[39],4.6
same,glycan array binding signal (z-score),[40],0.965
